Molecules are shown by their SMILES. This is part of a sample that, as a whole, favours compounds with a hit. Of some 79,000 tested, about 15% had one in any assay. Unmarked numbers belong to inactive results. Activity calls are given as the source filed them. Cut-off read from the data, not from the text of the source: active = growth inhibition above about 70%; inactive = the rest.

The nature of assay [1]: NCI Yeast Anticancer Drug Screen. Data for the rad50 strain (AID 155).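 Note: 0% = growth of vehicle-only cultures of the same strain.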 Particulars: S. cerevisiae rad50 strain growth inhibition; at 50.0 µM; hits give high values. The essentials:
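Yeast carrying a defined DNA repair defect were exposed to test compounds, and growth was compared with vehicle-treated controls to give percent inhibition.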

The nature of assay [2]: NCI Yeast Anticancer Drug Screen. Data for the mec2-1 strain (AID 157). The conditions noted are these: S. cerevisiae mec2-1 strain, at 50.0 µM, hits give high values. In a few lines: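 mec2-1 yeast strain, carrying an alteration in DNA damage repair or cell cycle control, was exposed to compounds; growth inhibition was measured relative to vehicle-treated controls.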
Assay [3] in a line: NCI Yeast Anticancer Drug Screen. Data for the sgs1 mgt1 strain (AID 161).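 Note: 0% = growth of cultures given vehicle only.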 Particulars: S. cerevisiae sgs1 mgt1 strain, at 50.0 µM, hits give high values. In a few lines: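 Percent growth inhibition was derived by comparing compound-exposed mutant yeast with vehicle-exposed cultures. The strain carries alterations in DNA damage repair.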
A short description of assay [4]: NCI Yeast Anticancer Drug Screen. Data for the cln2 rad14 strain (AID 165).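 Note: 0% = growth equal to vehicle treated cultures.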 Particulars: S. cerevisiae cln2 rad14 strain, at 50.0 µM, hits give high values. The essentials:
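Yeast carrying cln2 and rad14 alterations (cell cycle control and DNA damage repair) were exposed to compounds. Growth inhibition was measured against vehicle-treated controls.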

Assay [5] can be described thus: NCI Yeast Anticancer Drug Screen. Data for the bub3 strain (AID 167). Particulars: S. cerevisiae bub3 mutant strain, at 50.0 µM, hits give high values. The essentials: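 Compounds were applied to a genetically altered yeast strain carrying a cell-cycle control defect. Growth inhibition was scored against vehicle-treated controls.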
Assay [6] is described as follows: NCI Yeast Anticancer Drug Screen. Data for the mlh1 rad18 strain (AID 175). Particulars: S. cerevisiae mlh1 rad18 strain growth inhibition; at 50.0 µM; hits give high values. In a few lines:
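Growth inhibition of the yeast strain was measured after compound exposure and expressed relative to vehicle-treated controls. The strain carries defined defects in DNA damage repair.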

Take `CO/C=C/CCCO`: the growth inhibition is -14.8% in assay [1]; -16.5% in assay [2]; -14.8% in assay [3]; 7.55% in assay [4]; -3.55% in assay [5]; -9.7% in assay [6].
As to `COC(=O)C1CCC(=O)N1C(c1ccc(OC)cc1)c1ccc2c(c1)OCO2` (stereo unspecified), the growth inhibition in assay [1] is -0.1%; in assay [2], 20.9%; in assay [3], 11.1%; in assay [4] it was 11.7%; in assay [5], 31.5%; in assay [6] it was 34%.
For `O=C(N=Nc1c(O)[nH]c2ccc(Br)cc12)c1ccco1`, the growth inhibition in assay [1] is 24.2%; in assay [2] it was 28.8%; in assay [3], 43.2%; in assay [4], 14.7%; in assay [5], 43.2%; in assay [6] it was 43%.
On to `Cc1ccc2c3c1CCCN3CCC2`, for which the growth inhibition is 3.45% in assay [1]; -3.85% in assay [2]; 15.6% in assay [3]; 61.9% in assay [4]; -0.55% in assay [5]; 8.95% in assay [6].
For the compound `N#CCCSC(=S)C1CCCCC1=N` (stereo unspecified), the growth inhibition was -5.3% in assay [1]; 0.8% in assay [2]; 12.8% in assay [3]; -112% in assay [4]; -24.9% in assay [5]; -2.25% in assay [6].
Take `CCOC(=O)C(NC(C)=O)C(O)c1ccc(Cl)cc1Cl` (stereo unspecified): the growth inhibition was 18.4% in assay [1]; 3.4% in assay [2]; 0.05% in assay [3]; -45.9% in assay [4]; -9.4% in assay [5]; 19.7% in assay [6].
For the compound `CO[C@@H]1[C@@H](O)c2ccccc2N1C(C)=O`, the growth inhibition in assay [1] is 13.4%; in assay [2], 1.9%; in assay [3], -4%; in assay [4] it was 8.15%; in assay [5], 3.25%; in assay [6] it was 20.1%.
On to `C1=C(CN2CCCCC2)Oc2ccccc2O1`, for which the growth inhibition in assay [1] was 25.3%; in assay [2] it was 36.9%; in assay [3] it was 42.5%; in assay [4], 46%; in assay [5], 21.3%; in assay [6], 34.9%.
Regarding `Cc1cc(OCCCC[N+](C)(C)Cc2ccc(Br)o2)c(C(C)C)cc1Cl`, the growth inhibition was 99.5% (active) in assay [1]; 99.5% (active) in assay [2]; 99.2% (active) in assay [3]; 99.3% (active) in assay [4]; 99.2% (active) in assay [5]; 99.3% (active) in assay [6].
On to `NC(CCCCO)C(=O)O` (stereo unspecified), for which the growth inhibition was -6.8% in assay [1]; -35.8% in assay [2]; 4.1% in assay [3]; 23.1% in assay [4]; -29.1% in assay [5]; -15% in assay [6].
For the compound `O=C(Nc1ccccc1-c1ccccc1)c1ccccc1`, the growth inhibition is 1.15% in assay [1]; -11.5% in assay [2]; 20.1% in assay [3]; 11.3% in assay [4]; 45.4% in assay [5]; 26.9% in assay [6].
As to `C=C(C)C1CCC2(C)CC3C(=C)CC(O)C(O)C3(C)CCC12` (stereo unspecified), the growth inhibition in assay [1] is 48.2%; in assay [2] it was 88.8% (active); in assay [3] it was 90.8% (active); in assay [4], 90% (active); in assay [5] it was 90.2% (active); in assay [6] it was 89.5% (active).
As to `CCOC(=O)CCN(CCC(=O)OCC)Cc1cc(Cl)c2cccnc2c1O`, the growth inhibition in assay [1] is 99.1% (active); in assay [2] it was 98.6% (active); in assay [3], 99% (active); in assay [4], 98.5% (active); in assay [5], 99.3% (active); in assay [6] it was 97.8% (active).
As to `CCCCCSc1ncnc2c1ncn2CO`, the growth inhibition was 0.9% in assay [1]; 18.1% in assay [2]; 7.45% in assay [3]; 9.75% in assay [4]; 42.7% in assay [5]; 3.6% in assay [6].
Turning to `CC(=O)N1OCCc2ccccc21`, the growth inhibition in assay [1] is 8.2%; in assay [2], -0.15%; in assay [3], -6.65%; in assay [4] it was -37.5%; in assay [5], -5.5%; in assay [6], -1.45%.
As to `Nc1ccc2c(c1)C1Oc3ccccc3CC1CO2` (stereo unspecified), the growth inhibition in assay [1] is 33%; in assay [2], 6.55%; in assay [3] it was 20.1%; in assay [4], 8.05%; in assay [5] it was 12.8%; in assay [6] it was 47.2%.
As to `COC(=N)CCCl`, the growth inhibition in assay [1] is -1.3%; in assay [2], -3.95%; in assay [3], 10.8%; in assay [4], 7.2%; in assay [5] it was -4.55%; in assay [6] it was 1.5%.
On to `CCc1cc2c(cc1/C(C)=N/N=C(\C)c1cc3c(cc1CC)C(C)(C)CCC3(C)C)C(C)(C)CCC2(C)C`, for which the growth inhibition in assay [1] is -27.1%; in assay [2], -1.8%; in assay [3], -9.3%; in assay [4] it was -30.6%; in assay [5] it was 9.95%; in assay [6], -15.5%.
In the case of `CCOC(=O)CNC(=O)CNC(=O)CNS(=O)(=O)c1ccc(C)cc1`, the growth inhibition in assay [1] is -22.1%; in assay [2], 15.2%; in assay [3] it was 3.1%; in assay [4], -28.5%; in assay [5], 10.9%; in assay [6] it was -45.8%.
As to `CC(=O)c1cc2c(cc1C)C(C)CCC2(C)C` (stereo unspecified), the growth inhibition is -7% in assay [1]; -29.4% in assay [2]; -9.6% in assay [3]; -6.1% in assay [4]; 1.9% in assay [5]; -22.5% in assay [6].
For the compound `C/C(=N\NC(=S)N1CCN(c2ccccn2)CC1)c1cccc2cccnc12`, the growth inhibition is 13.4% in assay [1]; -21.1% in assay [2]; -18.9% in assay [3]; 2.4% in assay [4]; 1.4% in assay [5]; -0.25% in assay [6].
